Results reported in PubChem BioAssay (EPA / NIEHS).
“And” between values parts separate entries of the source, which are not always exact repeats. Equal entries are not always repeated. The source made the active and inactive calls. Rule for the calls: active = hit-call score of the fitted dose curve at least 0.9, where 1 is the maximum; inactive = score below 0.9.

What follows are compounds tested on Vascular cell adhesion molecule 1 (VCAM1), VCAM1 (gene 7412) (assay: BSK_hDFCGF_VCAM1: BioMAP Diversity Plus: hDFCGF Assay for Vascular cell adhesion molecule 1 (VCAM1) Biomarker Activity (AID 2283065)). Details: primary human foreskin fibroblasts; actives raise or lower the signal.
Method: BSK_hDFCGF is a cell-based, multiplexed-readout assay that uses foreskin fibroblast, a human skin primary cell, with measurements taken at 24 hours after chemical dosing in a 96-well plate.BSK_hDFCGF_VCAM1 is an assay component measured in the BSK_hDFCGF assay. It measures VCAM-1 antibody related to regulation of gene expression using ELISA technology.Data from the assay component BSK_hDFCGF_VCAM1 was analyzed into 1 assay endpoint. This assay endpoint, BSK_hDFCGF_VCAM1, was analyzed with bidirectional fitting relative to DMSO as the negative control and baseline of activity. Using a type of binding reporter, gain or loss-of-signal activity can be used to understand changes in the signaling as they relate to the gene VCAM1. Furthermore, this assay endpoint can be referred to as a primary readout, because this assay has produced multiple assay endpoints where this one serves a signaling function. To generalize the intended target to other relatable targets, this assay endpoint is annotated to the cell adhesion molecules intended target family, where the subfamily is Immunoglobulin CAM.
The levels of cell surface (or secreted, indicated by the prefix "s") biomarker endpoints were measured by ELISA. Overt cytotoxicity to cells in confluent adherent cultures (all systems other than the BT system) was assessed by measuring total protein levels using sulforhodamine B (SRB) staining in parallel cultures at the time of biomarker measurements, indicated as SRB endpoints. For proliferation assays for adherent cell types, individual cell types are cultured at sub-confluence and relative cell numbers quantified by SRB staining at time points optimized for each system (48 h: 3C and CASM3C systems; 72 h: BT and HDF3CGF systems; 96 h: SAg system). SRB was performed by staining cells with 0.1% SRB after fixation with 10% TCA and reading wells at 560 nm.Viability and proliferation of PBMC (T cells) was quantified by Alamar Blue reduction for the SAg and BT systems. For PBMC viability (referred to as PBMC Cytotoxicity within the assay endpoint names), cells were plated (75,000/well in a 96-well plate) and then chemical samples added for 1 h before addition of activators, SEB and TSST-1 (20 ng/mL final concentration each). Cells were incubated for 90 h. Then, Alamar Blue (20 uL/well) (Invitrogen, Cat DAL1100) was added for 6 h, and the plates were read with a fluorescence microplate reader at 546/580 nm (excitation/emission). For PBMC proliferation, cells were plated and activated as above but incubated for only 16 h prior to addition of Alamar Blue. Plates were read after 6 h.

SMILES | outcome | AC50
NC(=O)C(F)(F)C(F)(F)F | inactive | 
CCCCCCCc1ccc(O)cc1 |  | 20.7 µM (active)
O=S1(=O)OCC2C(CO1)C1(Cl)C(Cl)=C(Cl)C2(Cl)C1(Cl)Cl (stereo not given) | inactive | 
CCCCC(CC)COP(=O)(Oc1ccccc1)Oc1ccccc1 (stereo not given) |  | 1.69 µM (active)
O=[N+]([O-])c1ccc(Cl)c(Cl)c1 | inactive | 
c1ccc2c(c1)sc1ccccc12 | inactive | 
CCCCC(CC)COC(=O)c1c(Br)c(Br)c(Br)c(Br)c1C(=O)OCC(CC)CCCC (stereo not given) | inactive | 
O=C(O)C(F)(F)OC(F)(F)C(F)(F)OC(F)(F)C(=O)O | inactive | 
N#Cc1c(-c2ccc(Cl)cc2)[nH]c(C(F)(F)F)c1Br |  | 2.9 µM (active)
O=C(O)C(Cl)Cl | inactive | 
CCNc1nc(Cl)nc(NC(C)(C)C)n1 | inactive | 
COP(=O)(O)OC | inactive | 
COP(=O)(CCC(=O)NCO)OC | inactive | 
CCCCN(CCCC)N=O | inactive | 
O=S(=O)(F)C(F)(F)C(F)(F)C(F)(F)C(F)(F)C(F)(F)C(F)(F)C(F)(F)C(F)(F)F | inactive | 
CC(C)(C)c1ccccc1OP(=O)(Oc1ccccc1)Oc1ccccc1 |  | 20 µM (active)
CCC(C)(C)c1ccc(O)cc1 | inactive | 
O=C(O)C1C(C(=O)O)C2(Cl)C(Cl)=C(Cl)C1(Cl)C2(Cl)Cl (stereo not given) | inactive | 
CC(Cl)CN(C)C (stereo not given) | inactive | 
CCCCc1ccccc1 | inactive | 

SMILES | outcome | AC50
Cc1ccc(N)cc1N | inactive | 
CCOP(=S)(OCC)SCS(=O)(=O)CC | inactive | 
CCC1(c2ccccc2)C(=O)N=C(O)NC1=O (stereo not given) | inactive | 
ClC(Cl)=C(c1ccc(Cl)cc1)c1ccccc1Cl |  | 2.68 µM (active)
Cc1cccc(N)c1 | inactive | 
CC(C)(C)c1ccc(O)cc1 | inactive | 
O=C(O)C(F)(F)OC(F)(F)C(F)(F)OC(F)(F)F | inactive | 
FC(F)(F)C(F)(C(F)(F)F)C(F)(F)C(F)(F)CC1CO1 (stereo not given) | inactive | 
O=P(OCC(Br)CBr)(OCC(Br)CBr)OCC(Br)CBr (stereo not given) | inactive | 
CC(Cl)(Cl)C(=O)O | inactive | 
C=CC(=O)OCC(F)(F)C(F)F |  | 20 µM (active) and 11.1 µM (active)
OCC(F)(F)OC(F)(F)C(F)(F)OC(F)(F)CO | inactive | 
c1nc[nH]n1 | inactive | 
CCN(CC)c1ccccc1 | inactive | 
CC(O)C(F)(F)C(F)(F)F (stereo not given) | inactive | 
ClC(Cl)c1ccccc1 | inactive | 
CCCN(CCC)c1c([N+](=O)[O-])cc(C(C)C)cc1[N+](=O)[O-] |  | 14.3 µM (active)
CCCCOCCOP(=O)(OCCOCCCC)OCCOCCCC | inactive | 
O=C(O)C(F)(F)C(F)(F)C(=O)O | inactive | 
CC(C)Nc1ccc(Nc2ccccc2)cc1 |  | 2.21 µM (active)
